The structures appear in SMILES notation. Hit rate of the full screen: of about 2,100 compounds, about 940 (45%) were called active. Not shown: some 48% with an inconclusive outcome. Calls follow the shape of the dose curve; as a rule, active = well fitted inhibition curve with a large enough effect; inconclusive = small, poorly fitted or top-dose-only effect; inactive = no such curve, though single readings can be large or run the other way. So high a share suggests a set chosen from earlier hits. The list shows a part of the results.
Potency is read from the fitted curve at half-maximal effect.

This test can be described thus: Confirmatory qHTS for Inhibitors of ATXN expression. Also: nearly all actives have a fitted effect of over 65% in size. Particulars: ATXN2-luciferase reporter cells, luminescence, 24 h; series mostly up to 11.5 µM. In short, it runs like this: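 A titration, incubated 24 h with reporter cells expressing ATXN2-luciferase. Luminescence (SteadyGlo) gives ATXN2 expression, multiplexed GF-AFC fluorescence gives viability; normalised to DMSO and medium-only wells.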
For orientation: qHTS replaces the single test concentration by a dilution series.
For the compound `CC1=NN(c2nc3ccccc3[nH]2)C(=O)C1Cc1ccccc1` (configuration not stated), the Potency is 2 µM (active). Turning to `CCC(C)(C)c1ccc(OCCCC[n+]2ccccc2)c(C(C)(C)CC)c1`, the Potency is 3.16 µM (active). Consider `CCCCCCc1cc2cc(C(=O)Nc3ccccc3)c(=O)oc2cc1O`, for which the Potency is 0.794 µM (active). Turning to `CCN(CC)CCNC(=O)CCc1c(C)nc2c(c(C)nn2-c2ccc(C)cc2)c1C`, the Potency was 3.16 µM (active). Turning to `O=c1[nH]c(CN2CCN(c3ncccn3)CC2)nc2c(Br)cc(Br)cc12`, the Potency is 2.82 µM (active).

Regarding `Cc1csc2ncnc(NC3CCN(Cc4ccccc4)CC3)c12`, the Potency is 0.794 µM (active). For the compound `Clc1ccc2c(NCc3ccccc3)ccnc2c1`, the Potency is 15.8 µM (active). Turning to `O=C(Nc1ccccc1C(=O)Nc1nnc(C(F)(F)F)s1)c1ccccc1Cl`, the Potency was 3.55 µM (active). As for `COc1ccccc1N1CCN(Cc2ccc(O)c3ncccc23)CC1`, the Potency was 0.562 µM (active). Turning to `O=[N+]([O-])c1cc(O)c2ncccc2c1`, the Potency is 3.16 µM (active). In the case of `C=CCn1cnc2c(c1=O)c1nc3ccccc3nc1n2/N=C/c1cc(OC)c(OC)c(OC)c1`, the Potency is 14.1 µM (active). Turning to `Oc1c(CN2CCN(c3ccccc3)CC2)cc(Br)c2cccnc12`, the Potency was 1.26 µM (active). Consider `COc1ccc(Cn2cc3c(-c4ccc(F)cc4)nnc-3c3cc(OC)c(OC)cc32)cc1`, for which the Potency was 1.78 µM (active). With `O=C(Nc1ccc(OCC(F)(F)C(F)F)c(C(F)(F)F)c1)c1ccc(Cl)cc1` the figure was 3.55 µM (active); with `CCN(c1ccccc1)S(=O)(=O)c1ccc(C(=O)N(CCCN(C)C)c2nc3c(C)cccc3s2)cc1`, 25.1 µM (active); with `S=C(NCCCN1CCOCC1)N1CCN(c2nc(-c3ccccc3)cs2)CC1`, 11.2 µM (active). Consider `N=c1n(CCN2CCCCC2)c2ccccc2n1CC(O)c1ccc(Cl)c(Cl)c1` (configuration not stated), for which the Potency was 15.8 µM (active). For the compound `O=C(/C=C/NNC(=O)c1ccccc1)c1ccc([N+](=O)[O-])cc1`, the Potency is 3.16 µM (active). With `Cc1ccc(C(C)C)c(OCc2ccc(C(=O)N/N=C/c3ccc(O)c(O)c3)cc2)c1` the figure was 2.51 µM (active). The result for `O=C(CSc1nnc(-c2ccc(Br)cc2)o1)Nc1cccc(C(=O)O)c1` reads 3.16 µM (active). The result for `O=C(N/N=C\c1c(O)ccc2ccccc12)c1ccc(S(=O)(=O)N2CCCCC2)cc1` reads 0.501 µM (active); that for `CCOC(=O)N(C)c1c(CC)nc2c(OCc3ccccc3OC)cccn12`, “inactive”. As for `O=C(CSc1ccc2ccccc2c1)Nc1nc2ccccc2[nH]1`, the Potency is 2.82 µM (active). The result for `COc1ccccc1N(CC(=O)N/N=C(\C)c1ccccc1O)S(=O)(=O)c1ccc(C)cc1` reads 15.8 µM (active). As for `O=c1oc2ccccc2c(O)c1Cc1cc(Cl)c2cccnc2c1O`, the Potency is 15.8 µM (active).

Take `CC(C)C(=O)NC(c1cccc([N+](=O)[O-])c1)c1ccc2cccnc2c1O` (configuration not stated): the Potency was 2.24 µM (active). Turning to `CCN(CC)S(=O)(=O)c1cccc(NC(=O)Nc2cccc(C(F)(F)F)c2)c1`, the Potency was 1.78 µM (active). With `Cn1nnnc1Sc1ncnc2scc(-c3ccccc3Cl)c12`, the Potency is 3.16 µM (active). In the case of `CCn1c2ccccc2c2cc(/C=C(/C#N)C(N)=S)ccc21`, the Potency is 0.447 µM (active). In the case of `Cc1c(C(=O)Nc2nonc2-c2ccc(F)cc2)oc2ccc(F)cc12`, the Potency was 25.1 µM (active). In the case of `Cc1ccc(N/C(N)=N/c2nc(C)cc(N3CCCCC3)n2)c(C)c1`, the Potency is 3.98 µM (active). The result for `COc1ccc(O)c(/C=N/NC(=O)CSc2nnc(C)n2-c2ccccc2)c1` reads 2.82 µM (active).

For `COc1ccccc1NS(=O)(=O)c1cccc(C(=O)N/N=C/c2ccc([N+](=O)[O-])o2)c1`, the Potency was 11.2 µM (active). On to `Clc1ccc(COC(Cn2ccnc2)c2ccc(Cl)cc2Cl)c(Cl)c1` (configuration not stated), for which the Potency was 2.82 µM (active). With `Cc1cc(N/N=C/c2ccccc2[N+](=O)[O-])nc(-n2nc(C)cc2C)n1`, the Potency is 3.16 µM (active). The result for `COc1ccc(-c2csc(NC(=O)C3CCN(c4ncnc5sc(C)c(C)c45)CC3)n2)cc1OC` reads 3.98 µM (active). As to `COc1ccc(OC)c(NC(=O)COC(=O)c2c3c(nc4ccccc24)CCCC3)c1`, the Potency is 3.16 µM (active). The result for `CN(CC(=O)Nc1cccc(F)c1)CC(=O)Nc1cccc2ccccc12` reads “inactive”; that for `c1ccc(CN=C(NCc2ccccc2)NCc2ccccc2)cc1`, 28.2 µM (active); that for `O=C(CNC(=O)c1ccccc1Br)N/N=C/c1cc(Br)ccc1O`, 2 µM (active). For the compound `Cc1cccc(/C=N/NC(=O)c2c(-c3ccccc3)noc2C)c1O`, the Potency is 1.26 µM (active). On to `C=CCc1cccc(/C=N/NC(=O)CCC(=O)Nc2ccc(C)cc2)c1O`, for which the Potency was 3.55 µM (active). The result for `COc1cc(/C=N/Nc2snc(SC)c2C#N)cc(OC)c1OC` reads 3.16 µM (active); that for `COC(=O)c1cn(NC(=O)c2cc([N+](=O)[O-])ccc2F)c(=O)c2ccccc12`, 2 µM (active).

Turning to `COCCNc1nc(-c2cc(C)n(CCc3ccc(OC)cc3)c2C)cs1`, the Potency entry was “inactive”. As to `CCn1c2ccccc2c2cc(NC(=O)COC(=O)c3cc(S(=O)(=O)N4CCCCC4)ccc3Cl)ccc21`, the Potency is 1.58 µM (active).

As to `COc1ccc(CNc2ncnc3c2[nH]c2ccccc23)cc1`, the Potency was 8.91 µM (active). In the case of `Nc1cccc2nc3ccccc3cc12`, the Potency was 7.94 µM (active). The result for `CC(C)(C)c1cc(C(=O)NN)n(Cc2ccc(Cl)cc2Cl)n1` reads 15.8 µM (active); that for `O=C(Nc1ccc[n+](CC(=O)c2cccc3ccccc23)c1)c1ccccc1`, 3.55 µM (active). With `O=C(CSc1nnnn1-c1ccccc1)Nc1nsc(-c2ccccc2)n1`, the Potency result is “inactive”. Take `O=C(NCc1ccco1)c1ccc(-c2cccc(Cl)c2)o1`: the Potency result was “inactive”. As to `CC(C)COc1cccc(C(=O)N(CC(=O)Nc2ccccc2C(F)(F)F)Cc2ccco2)c1`, the Potency was 3.16 µM (active).

Turning to `CN1CCC(N(C)C(=O)c2ccc(Cl)c(S(=O)(=O)N3CCc4ccccc43)c2)CC1`, the Potency entry is “inactive”.

For `CC1CCCCN1S(=O)(=O)c1ccc(C(=O)Nc2nnc(-c3ccccc3Cl)o2)cc1` (configuration not stated), the Potency is 2.51 µM (active). Regarding `CCCN(CCC)S(=O)(=O)c1ccc(C(=O)Nc2nnc(-c3cc(OC)cc(OC)c3)o2)cc1`, the Potency was 1.58 µM (active). Consider `CN(C)S(=O)(=O)c1ccc(-c2csc(N/N=C/c3ccco3)n2)cc1`, for which the Potency was 2.82 µM (active).

The values above are taken from PubChem BioAssay AID1745848 (National Center for Advancing Translational Sciences (NCATS), 2022).
